{"source": "PubChem BioAssay (EPA / NIEHS)", "note": "Results filed as inconclusive are left out. The source made the active and inactive calls. The calls were made as follows: active = hit-call score of the fitted dose curve at least 0.9, where 1 is the maximum; inconclusive = response in the unintended direction; inactive = score below 0.9.", "data": [{"target": "Retinoic acid receptor RXR-alpha (Homo sapiens) (UniProt P19793)", "sequence (P19793 whole entry, looked up)": "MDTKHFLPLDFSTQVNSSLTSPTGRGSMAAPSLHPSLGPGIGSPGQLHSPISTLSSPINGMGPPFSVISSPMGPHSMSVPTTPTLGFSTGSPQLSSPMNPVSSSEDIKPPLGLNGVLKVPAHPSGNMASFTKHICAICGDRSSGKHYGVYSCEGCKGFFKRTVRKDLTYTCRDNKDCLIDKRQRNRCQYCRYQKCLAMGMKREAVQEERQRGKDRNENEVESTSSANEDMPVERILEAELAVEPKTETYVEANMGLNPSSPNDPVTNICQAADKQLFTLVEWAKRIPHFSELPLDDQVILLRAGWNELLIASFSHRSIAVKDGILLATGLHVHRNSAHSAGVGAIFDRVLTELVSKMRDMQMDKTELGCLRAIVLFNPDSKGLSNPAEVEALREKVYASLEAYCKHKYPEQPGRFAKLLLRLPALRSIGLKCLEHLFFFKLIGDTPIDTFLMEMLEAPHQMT", "experiment": "ATG_RXRa_TRANS: Attagene TRANS-FACTORIAL HepG2 Assay for human Retinoid X Receptor alpha (RXRa) (AID 2283012)", "method": "ATG_TRANS is a cell-based, multiplexed-readout assay that uses HepG2, a human liver cell line, with measurements taken at 24 hours after chemical dosing in a 24-well plate.ATG_RXRa_TRANS is one of 30 assay component(s) measured or calculated from the ATG_TRANS assay. It is designed to make measurements of mRNA induction, a form of inducible reporter, as detected with fluorescence intensity signals by Reverse transcription polymerase chain reaction (RT-PCR) and Capillary electrophoresis technology.Data from the assay component ATG_RXRa_TRANS was analyzed into 1 assay endpoint. This assay endpoint, ATG_RXRa_TRANS, was analyzed in the positive analysis fitting direction relative to DMSO as the negative control and baseline of activity. Using a type of inducible reporter, measures of mRNA for gain-of-signal activity can be used to understand the reporter gene at the transcription factor-level as they relate to the gene RXRA. Furthermore, this assay endpoint can be referred to as a primary readout, because this assay has produced multiple assay endpoints where this one serves a reporter gene function. To generalize the intended target to other relatable targets, this assay endpoint is annotated to the nuclear receptor intended target family, where the subfamily is non-steroidal.\nHuman liver HepG2 cells are transiently transfected with multiple reporter transcription units (MRTUs) in 6-well plates using FuGene 6 reagent (Roche; 3 ml FuGene/1 mg DNA). The MRTU constructs are regulated by a cis-regulating element (promoter). […] A major difference between the CIS and TRANS system is that in CIS activities of endogenous TFs are measured, whereas the TRANS assay evaluates changes in activities of exogenous, chimeric NR-Gal4 proteins. […] At the end of 24 hour incubation, total RNA was isolated using TriZol reagent (Invitrogen). The isolated RNA is then reverse-transcribed using oligo(dT) primer and Mo-MLV reverse transcriptase (Invitrogen) with DNAse I (Ambion) treatment for 30 min. The one-tenth of the produced cDNA was amplified by PCR using Taq DNA polymerase (Invitrogen) and two reporter sequence-specific primers. The PCR products were fluorescently labeled by primer extension with 6-arboxyfluorescein (6-FAM) 5'-labeled reporter sequence-specific primer (2 min at 95 C, 20 s at 68 C and 10 min at 72 C) and these products were digested with 5U of HpaI (New England Biolabs) for 2h at 37 C. The fragments were purified using Qiaquick PCR columns (Qiagen), analyzed on an ABI 3130xL genetic analyzer (Applied Biosystems) with peak positions identified by using a set of X-rhodamine (ROX)-labeled MapMarker1000 molecular weight standards (BioVentures). The raw capillary electrophoresis data was processed using Attagraph software (Attagene).", "values": [{"smiles": "O=S(=O)(O)c1ccc(Cl)cc1", "outcome": "inactive"}, {"smiles": "O=C(Cl)C(F)(F)C(F)(F)C(F)(F)C(F)(F)C(F)(F)C(F)(F)F", "outcome": "inactive"}, {"smiles": "OCC(O)CC(F)(F)C(F)(F)C(F)(F)C(F)(F)C(F)(F)C(F)(F)C(F)(F)C(F)(F)F", "note": "(stereo not given)", "outcome": "inactive"}, {"smiles": "Oc1ccc2c(c1)CCC2", "outcome": "inactive"}, {"smiles": "CCCCOC(=O)C(C)O", "note": "(stereo not given)", "outcome": "inactive"}, {"smiles": "CCOC(C=C(C)CCC=C(C)C)OCC", "outcome": "inactive"}, {"smiles": "CCc1cc(Cc2cc(CC)c(N)c(CC)c2)cc(CC)c1N", "outcome": "inactive"}, {"smiles": "Brc1ccccn1", "outcome": "inactive"}, {"smiles": "CCN=C1C=CC(=C(c2ccc(N(CC)CC)cc2)c2ccc(N(CC)CC)cc2)c2ccccc21", "outcome": "inactive"}, {"smiles": "CCCCCCCCCCCC(=O)Cl", "outcome": "inactive"}, {"smiles": "OCCCCC(F)(F)C(F)(F)C(F)(F)C(F)(F)F", "outcome": "inactive"}, {"smiles": "Cc1ccc(O)c(-n2nc3ccccc3n2)c1", "outcome": "inactive"}, {"smiles": "CC(O)C#CC(C)O", "note": "(stereo not given)", "outcome": "inactive"}, {"smiles": "CCC/C=C/CO", "outcome": "inactive"}, {"smiles": "C[Si](Cl)(Cl)CCC(F)(F)C(F)(F)C(F)(F)C(F)(F)C(F)(F)C(F)(F)F", "outcome": "inactive"}, {"smiles": "c1ccc(C[P+](c2ccccc2)(c2ccccc2)c2ccccc2)cc1", "outcome": "inactive"}, {"smiles": "CN1CN(C)CN(C)C1", "outcome": "inactive"}, {"smiles": "CCCC(=O)OCC(COC(=O)CCC)OC(=O)CCC", "outcome": "inactive"}, {"smiles": "OC(O)C(F)(F)C(F)(F)F", "outcome": "inactive"}, {"smiles": "CCc1cccc(C)c1N(C(=O)C(=O)O)C(C)COC", "note": "(stereo not given)", "outcome": "inactive"}, {"smiles": "CC(C)C(=O)OCc1ccccc1", "outcome": "inactive"}, {"smiles": "CC(C)OC=O", "outcome": "inactive"}, {"smiles": "O=C(O)CCC(F)(F)C(F)(F)C(F)(F)F", "outcome": "inactive"}, {"smiles": "CNS(=O)(=O)C(F)(F)C(F)(F)C(F)(F)C(F)(F)C(F)(F)C(F)(F)C(F)(F)C(F)(F)F", "outcome": "inactive"}, {"smiles": "OCC(F)(F)C(F)(F)C(F)(F)CO", "outcome": "inactive"}, {"smiles": "CCCCCCCCn1sc(Cl)c(Cl)c1=O", "outcome": "inactive"}, {"smiles": "CCN=c1cc2oc3cc(NCC)c(C)cc3c(-c3ccccc3C(=O)OCC)c-2cc1C", "outcome": "inactive"}, {"smiles": "CC(C)(C)C(=O)C1C(=O)c2ccccc2C1=O", "outcome": "inactive"}, {"smiles": "C[C@]12CC[C@H]3C(=CCc4cc(O)ccc43)[C@@H]1CCC2=O", "outcome": "inactive"}, {"smiles": "O=c1cccc[nH]1", "outcome": "inactive"}, {"smiles": "NCC(F)(F)C(F)(F)C(F)(F)C(F)(F)C(F)(F)C(F)(F)F", "outcome": "inactive"}, {"smiles": "CCOC(OCC)OCC", "outcome": "inactive"}, {"smiles": "NS(=O)(=O)C(F)(F)C(F)(F)C(F)(F)C(F)(F)C(F)(F)C(F)(F)F", "outcome": "inactive"}, {"smiles": "NC(=O)C(F)(F)C(F)(F)C(F)(F)F", "outcome": "inactive"}, {"smiles": "O=C1c2ccccc2C(=O)c2c(Cl)cccc21", "outcome": "inactive"}, {"smiles": "CC(=O)C=O", "outcome": "inactive"}, {"smiles": "CCN(CCO)S(=O)(=O)C(F)(F)C(F)(F)C(F)(F)C(F)(F)C(F)(F)C(F)(F)C(F)(F)C(F)(F)F", "outcome": "inactive"}, {"smiles": "O=C1C=CC(=O)N1c1ccccc1", "outcome": "inactive"}, {"smiles": "Cc1cc(O)c(C(C)(C)C)cc1C(C)(C)C", "AC50": "7.4 µM (active)"}, {"smiles": "CC(C)CCCC(C)CCO", "note": "(stereo not given)", "outcome": "inactive"}]}]}
